The entries come from a sample that favours hits as a whole.
TTR transcr act: TTR transcription activators in neuroblastoma reporter cells, primary screen, cell-based, luminescence, SH-SY5Y, TTR promoter Gaussia luciferase; 100% = recombinant luciferase protein wells; activation, % at 16.7 µM; actives 1.3% (n = 92,000); AID 1117267, 2014;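 active means activation above the mean of all tested compounds plus 3 SD, cut at about 9.5% in these data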;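 further: cells exposed to compounds for one day before reading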
HuH7 TTR inh: TTR promoter reporter inhibitors in hepatoma cells, counter-screen for TTR transcription activator project, cell-based, luminescence, HuH7 hepatoma | shares compounds with TTR transcr act | HuH7 TTR promoter-Gaussia luciferase reporter | inhibition, % at 16.7 µM | actives 4% (n = 1,100);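 active means average inhibition above the solvent-only control wells' mean plus 3 SD, cut at about 15% in these data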;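 further: inhibitors lower well luminescence so higher value means more inhibition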
TTR up confirm: TTR transcription activators, retest, confirmation, cell-based, luminescence, SH-SY5Y, triplicate; shares compounds with TTR transcr act; SHSY5Y TTR promoter Gaussia luciferase; 100% = purified Lucia enzyme wells, no cells; activation, % at 16.7 µM; 1,100 tested, under 10 active;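 active means mean activation above a set limit taken from the earlier primary screen, cut at about 11% in these data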
A number is an active result; - = inactive.

SMILES | TTR transcr act | others
COC(=O)c1ccc2nccnc2c1 | -
CC(=O)Nc1ccccc1P(=O)(c1ccccc1)c1ccccc1OC(C)=O (configuration not stated) | -
Cc1cc2nc(C(C)(C)C)c(Cc3ccccc3C(F)(F)F)n2c(C)c1Br | -
CC(C)c1c(C(=O)N/N=C/c2ccc(C(F)(F)F)cc2)nnn1-c1nonc1N | -
O=C(Nc1ccc(Cl)cc1)Nc1cccc2nsnc12 | -
O=C(NNS(=O)(=O)c1ccc(F)cc1F)c1csc(-c2cccnc2)n1 | 19.3 | HuH7 TTR inh=-;TTR up confirm=-
C/C(=N\NC(=O)c1nnn(-c2nonc2N)c1CN1CCOCC1)c1ccc(CC(C)C)cc1 | -
FC(F)(F)Oc1cccc(Cn2ccc3ccc(-c4ccc5ccn(Cc6cccc(OC(F)(F)F)c6)c5c4)cc32)c1 | -
CCCCCCC(=O)NC1CCCCN(Cc2ccccc2C)C1=O (configuration not stated) | -
Cc1cc(C)c(NC(=O)CSc2cccc[n+]2[O-])c(C)c1 | -
Cc1ccc(N(CC(=O)Nc2c(C)n(C)n(-c3ccccc3)c2=O)S(C)(=O)=O)cc1C | -
O=C(NC1CCCC1)c1cccc2c1C(=O)c1ccc(Cl)cc1S2(=O)=O | -
COc1ccccc1Cc1c(-c2ccc(OC)c(OC)c2)nc2ccc(C)cn12 | -
CCOCCCNC(=O)c1cc(C)nn1-c1ccccc1 | -
CCOC(=O)[C@]12CCCC=C1N(Cc1ccc(OC)cc1)C(=O)[C@@H]2CC(=O)N1CCCCC1 | -
C[C@@H]1CCCN1c1ccc2c(c1)OCCCN(C1CC1)S2(=O)=O | -
COc1ccc(OC)c(NC(=O)C2CC2c2ccccc2)c1 (configuration not stated) | -
S=c1[nH]nc(-c2cc(-c3ccccc3)n[nH]2)n1/N=C/c1ccccc1 | 10.9 | HuH7 TTR inh=-;TTR up confirm=-
COC(=O)c1ccc(CNC(=O)CN2C(=O)NC(Cc3ccccc3)(c3ccccc3)C2=O)cc1 (configuration not stated) | -
COc1ccc(NC(=O)c2cc(-c3ccc(OC)c(OC)c3)on2)cc1OC | -
Clc1cccc(Cl)c1C1Nc2cccc3cccc(c23)N1 | -
Cc1ccc(C(=O)Nc2c[nH]c(=O)[nH]c2=O)cc1 | -
Cc1ccc(C(=O)OCC(=O)NCc2cccs2)cc1 | 11 | HuH7 TTR inh=-;TTR up confirm=-
C[C@@H]1CN([C@@H](C)CO)C(=O)c2cc(Br)cnc2O[C@@H]1CN(C)Cc1ccc(Oc2ccccc2)cc1 | -
COc1ccc(-c2cc3ccccc3n2CC(O)Cn2nc(C)cc2C)cc1 (configuration not stated) | -
SMILES | TTR transcr act | others
O=C(Oc1cc(=O)oc2ccccc12)c1ccccc1 | 14 | HuH7 TTR inh=-;TTR up confirm=-
O=C(Nc1ccc2c(c1)OCO2)c1cncc(Br)c1 | 10.6 | HuH7 TTR inh=-;TTR up confirm=-
CCCCN(C(=O)C1CC(=O)N(Cc2ccc(C)cc2)C1)c1c(N)n(CC(C)C)c(=O)[nH]c1=O (configuration not stated) | -
CCCCNC(=O)N1CCN(c2ccccc2OCC)CC1 | -
Fc1ccccc1CSc1nnc(-c2cccs2)o1 | -
Cc1cccc(C(=O)NNC(=O)c2ccccc2-n2cccc2)c1 | -
Cc1cccc([C@@H]2[C@@H]3C(=O)N(Cc4ccccc4)C(=O)[C@@H]3[C@]3(Cc4ccccc4)C(=O)N(c4cccc(Cl)c4)C(=O)N23)c1 | -
CC(=O)c1ccc(N2CCN(C(=O)c3ccc(Cn4c(=S)[nH]c5ccc(N6CCOCC6)cc5c4=O)cc3)CC2)cc1 | -
O=C(Cc1cccc(NC(=O)C2CCCN(C(=O)CCc3ccccc3)C2)c1)Nc1cccc(C(=O)N2CCCC2)c1 (configuration not stated) | -
COc1cccc(Cn2cc(COC(=O)N(C)Cc3ccccc3)nn2)c1 | -
COc1ccc(C(=O)NCC(=O)OCC(=O)NCc2cccs2)cc1 | -
Cc1oc(-c2ccccc2)nc1CSc1nc2c(c(=O)[nH]1)CCC2 | 14 | HuH7 TTR inh=-;TTR up confirm=-
COc1ccc(NC(=O)Nc2nnc(N3CCCCC3C)s2)cc1OC (configuration not stated) | -
COC(=O)c1cc(OC)nc(OC)c1 | 16 | HuH7 TTR inh=-;TTR up confirm=-
CCOC(=O)C1CCCN(Cc2cc(OC)c(O)c(OC)c2)C1 (configuration not stated) | 25 | HuH7 TTR inh=-;TTR up confirm=-
Cc1c(-c2ccc(Cl)cc2)[n+](=O)c2c(n1[O-])CCCC2 | -
C=CCn1c(=O)c2c(nc3n2CC(C)CN3Cc2ccccc2)n(C)c1=O (configuration not stated) | 11 | HuH7 TTR inh=16;TTR up confirm=-
O=C1CCCc2c1nc(-c1ccc(F)cc1)n2O | -
Cc1ccc(S(=O)(=O)n2ccc(-c3cccc(OCc4c(F)cccc4Cl)c3)n2)cc1 | -
COc1ccc(Cn2cc(COC(=O)N3CCCC3)nn2)cc1 | -
CCn1c(CCNC(=O)c2ccc(Cl)cc2Cl)n[nH]c1=S | -
CC(=O)c1cccc(NC(=O)c2ccc3c(c2)OCO3)c1 | -

Screens (PubChem)
